High-throughput results from PubChem BioAssay.
CYP2C19 inhib = blocks human cytochrome P450 2C19 | AID 778 | CYP2C19 Supersomes, luciferin-H EGE luminescence, 30 min | 96,000 tested, 21% active | inhibition, % at 5 µM;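 active = CYP2C19 inhibition above a set limit at 5 µM in the primary screen, cut at about 50% in these data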;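 also: plate controls were negative control wells for no effect and 2.5 mM tranylcypromine positive control for full effect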
Target sequence (P33261 whole entry, looked up): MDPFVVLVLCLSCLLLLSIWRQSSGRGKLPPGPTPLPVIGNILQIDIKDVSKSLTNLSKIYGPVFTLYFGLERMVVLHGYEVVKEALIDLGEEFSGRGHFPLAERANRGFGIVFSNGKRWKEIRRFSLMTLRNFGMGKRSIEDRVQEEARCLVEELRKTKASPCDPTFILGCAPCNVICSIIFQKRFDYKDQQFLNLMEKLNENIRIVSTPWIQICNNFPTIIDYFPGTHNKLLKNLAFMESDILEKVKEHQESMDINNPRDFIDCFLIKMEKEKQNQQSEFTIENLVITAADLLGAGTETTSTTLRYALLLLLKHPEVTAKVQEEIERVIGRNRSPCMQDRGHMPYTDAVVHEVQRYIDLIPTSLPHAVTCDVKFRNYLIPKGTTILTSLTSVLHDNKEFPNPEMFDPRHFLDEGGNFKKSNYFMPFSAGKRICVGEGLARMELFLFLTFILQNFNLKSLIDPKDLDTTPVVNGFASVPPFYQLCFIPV
sEH inhibitor = inhibitors of human soluble epoxide hydrolase; recombinant human sEH enzymatic activity assay; inhibition, % at 2 µM; AID 707; 91,000 tested, 0.34% active; in the data active = inhibition above about 80%
sEH act = soluble epoxide hydrolase (human) activation | AID 717 | 91,000 tested, 0.04% active | purified human sEH enzymatic activity, activator screen | P34913 | activation, % at 2 µM; in the data active = activation above about 37%
CYP2C19 act = increases human CYP2C19 enzyme activity; 96,000 tested, under 10 active; activation factor at 5 µM; recombinant CYP2C19, luciferin-H EGE luminescence; stronger effect = higher value; 0 = fully inhibited enzyme, 1 = untreated enzyme; AID 1025;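 active = activation factor of at least 2 at 5 µM in the primary screen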;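 also: 0 = wells with 2.5 mM tranylcypromine and 1 = vehicle-only wells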
CYP2C9 inh = inhibitors of human CYP2C9 | inhibition, % at 5 µM | CYP2C9 Supersomes, luciferin-H conversion, luminescence | 96,000 tested, 20% active;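 active = blocking of liver enzyme CYP2C9 beyond about 50% at 5 µM, limit read from the data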
CYP2C9 activ = increases human cytochrome P450 2C9 activity; P11712; recombinant CYP2C9, luciferin-H conversion, luminescence; stronger effect = higher value; factor 1 = untreated enzyme, 0 = blocked; activation factor at 5 µM; 96,000 tested, 1.4% active; AID 1024;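 active = activation factor of 2 or more for CYP2C9 at a 5 µM dose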;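 also: 0 = sulfaphenazole-blocked wells and 1 = vehicle-only wells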
Numbers without * were called inactive. The list is not random: actives were taken first. Their share in the collection is about 27%.

Results for CCNc1nc(NC(C)C)nc(Oc2ccc(OCCOc3ccccc3)nn2)n1 ?
CYP2C19 inhib: 44.5; sEH inhibitor: 13.4; sEH act: -14.5; CYP2C19 act: 0.6; CYP2C9 inh: 41.9; CYP2C9 activ: 0.6

What do the screens show for `Cc1noc(C(=O)N2CC3(C)CC2CC(C)(C)C3)c1Cl` (configuration not stated)?
CYP2C19 inhib: 81.7*; CYP2C19 act: 0.2; CYP2C9 inh: 34.8; CYP2C9 activ: 0.7

What do the screens show for `O=C(CSc1nnc(CN2CCOCC2)n1-c1ccccc1)N1CCc2ccccc21`?
CYP2C19 inhib: 26.7; sEH inhibitor: -5.7; sEH act: 7.9; CYP2C19 act: 0.7; CYP2C9 inh: 63.3*; CYP2C9 activ: 0.4

What do the screens show for `CC(=O)c1cc2c(=O)c3cc(C)ccc3oc2nc1C`?
CYP2C19 inhib: 36.6; CYP2C19 act: 0.6; CYP2C9 inh: 41.1; CYP2C9 activ: 0.6

How did Cc1cccc(NC(=O)CN2C(=O)COc3ccc(Cl)cc32)c1 do in these assays?
CYP2C19 inhib: 71.9*; CYP2C19 act: 0.3; CYP2C9 inh: 17.6; CYP2C9 activ: 0.8

What do the screens show for `O=c1c(-c2ccnn2-c2cccc(Cl)c2)cnc2n1CCS2`?
CYP2C19 inhib: 91.1*; sEH inhibitor: -4.7; sEH act: 4.7; CYP2C19 act: 0.1; CYP2C9 inh: 45.8; CYP2C9 activ: 0.5

Results for NC1=C(c2ccc(F)cc2)C(=O)CS1 ?
CYP2C19 inhib: 25.8; CYP2C19 act: 0.7; CYP2C9 inh: 34.5; CYP2C9 activ: 0.7

What do the screens show for `COc1ccc(-c2ccc(/C=C3\C(=O)N(c4ccccc4)N=C3c3ccccc3)o2)c([N+](=O)[O-])c1`?
CYP2C19 inhib: 55.9*; sEH inhibitor: 3.8; sEH act: -1.1; CYP2C19 act: 0.4; CYP2C9 inh: 70.7*; CYP2C9 activ: 0.3

How did O=c1cc(CN2CCN(S(=O)(=O)c3ccc4c(c3)OCCO4)CC2)c2ccc(O)cc2o1 do in these assays?
CYP2C19 inhib: -9.6; sEH inhibitor: -1.4; sEH act: 4.2; CYP2C19 act: 1.1; CYP2C9 inh: 66.0*; CYP2C9 activ: 0.3

Results for Cc1cccc(N(C(=O)Nc2ccccc2)C2=NCC(C)S2)c1 (configuration not stated) ?
CYP2C19 inhib: 68.2*; CYP2C19 act: 0.3; CYP2C9 inh: 81.2*; CYP2C9 activ: 0.2

What do the screens show for `COc1ccc(/C=N/OCc2nc3c4c(ncn3n2)Oc2ccc3ccccc3c2C4c2ccccc2)cc1` (configuration not stated)?
CYP2C19 inhib: 69.3*; sEH inhibitor: 7.1; sEH act: -7.5; CYP2C19 act: 0.3; CYP2C9 inh: 15.2; CYP2C9 activ: 0.8

What do the screens show for `CCOc1ccc(OCC(=O)Nc2ccc(OC)cc2)cc1`?
CYP2C19 inhib: 37.6; sEH inhibitor: -5.0; sEH act: 3.6; CYP2C19 act: 0.6; CYP2C9 inh: 24.5; CYP2C9 activ: 0.8

What do the screens show for `CCOc1ccc(CC2CC(=O)NC2=O)cc1` (configuration not stated)?
CYP2C19 inhib: 11.2; sEH inhibitor: 6.7; sEH act: -5.4; CYP2C19 act: 0.9; CYP2C9 inh: -3.7; CYP2C9 activ: 1

What do the screens show for `Cc1noc(C)c1COC(=O)c1cccc(S(=O)(=O)N2CCCCCC2)c1`?
CYP2C19 inhib: 90.9*; CYP2C19 act: 0.1; CYP2C9 inh: 96.2*; CYP2C9 activ: 0

What do the screens show for `CCOC(=O)C1=C(CSc2nccn2C)NC(=O)NC1c1cc(C)ccc1C` (configuration not stated)?
CYP2C19 inhib: 46.5; sEH inhibitor: -11.2; sEH act: 14.8; CYP2C19 act: 0.5; CYP2C9 inh: 15.4; CYP2C9 activ: 0.8

How did O=C(CN1C(=O)c2ccccc2S1(=O)=O)Nc1ccc(S(=O)(=O)N2CCCC2)cc1 do in these assays?
CYP2C19 inhib: 42.5; sEH inhibitor: 68.5; sEH act: -67.5; CYP2C19 act: 0.6; CYP2C9 inh: 91.5*; CYP2C9 activ: 0.1

Results for Cc1ccc(C23CC4CC(CC(NC(=O)NC(C)(C)CO)(C4)C2)C3)cc1 ?
CYP2C19 inhib: 73.2*; sEH inhibitor: 14.3; sEH act: -12.5; CYP2C19 act: 0.3; CYP2C9 inh: 74.8*; CYP2C9 activ: 0.3

Results for Cc1oc(-c2ccccc2F)nc1CN1CCC(C(=O)NC2CC2)CC1 ?
CYP2C19 inhib: -6.6; sEH inhibitor: 5.4; sEH act: -5.0; CYP2C19 act: 1.1; CYP2C9 inh: -15.0; CYP2C9 activ: 1.1

What do the screens show for `CC(C)Oc1ccccc1C1CC(=O)Nc2c1c(=O)n(C)c(=O)n2C` (configuration not stated)?
CYP2C19 inhib: -10.6; sEH inhibitor: -13.8; sEH act: 10.9; CYP2C19 act: 1.1; CYP2C9 inh: -7.6; CYP2C9 activ: 1.1

How did O=C(NCc1cccnc1)c1cccn2c(=O)c3sccc3nc12 do in these assays?
CYP2C19 inhib: 76.5*; sEH inhibitor: 3.6; sEH act: -0.9; CYP2C19 act: 0.2; CYP2C9 inh: 42.9; CYP2C9 activ: 0.6

Results for COc1ccc2[nH]cc(C(=O)CN(C)CCc3ccc(OC)c(OC)c3)c2c1 ?
CYP2C19 inhib: 85.3*; sEH inhibitor: 0.8; sEH act: -0.9; CYP2C19 act: 0.1; CYP2C9 inh: 91.4*; CYP2C9 activ: 0.1

How did CC(=O)c1c(C)oc2ccc(NS(=O)(=O)c3ccc(O)c(C(=O)O)c3)cc12 do in these assays?
CYP2C19 inhib: 52.5*; sEH inhibitor: -11.4; sEH act: 5.6; CYP2C19 act: 0.5; CYP2C9 inh: 89.0*; CYP2C9 activ: 0.1

What do the screens show for `CCOC(=O)C1CCCN(Cc2c(F)cccc2Cl)C1` (configuration not stated)?
CYP2C19 inhib: 61.8*; sEH inhibitor: -13.7; sEH act: 17.4; CYP2C19 act: 0.4; CYP2C9 inh: 7.1; CYP2C9 activ: 0.9

Results for CC1(C)CC(=O)CC(=NCC(=O)O)C1 ?
CYP2C19 inhib: 7.0; sEH inhibitor: 7.8; sEH act: -6.9; CYP2C19 act: 0.9; CYP2C9 inh: 20.9; CYP2C9 activ: 0.8

How did COC(=O)C1=C(O)/C(=C\c2ccc(O)c(OC)c2)N=C1C do in these assays?
CYP2C19 inhib: 15.0; sEH inhibitor: -4.4; sEH act: 6.5; CYP2C19 act: 0.8; CYP2C9 inh: 23.4; CYP2C9 activ: 0.8

What do the screens show for `CC(C)(C)c1[nH]nc2c1C(c1ccoc1)C(C#N)=C(N)O2` (configuration not stated)?
CYP2C19 inhib: 39.4; sEH inhibitor: 7.3; sEH act: -4.3; CYP2C19 act: 0.6; CYP2C9 inh: 10.7; CYP2C9 activ: 0.9

What do the screens show for `CC(C)(C)CC(=O)Nc1cccc2c1CCCC2`?
CYP2C19 inhib: 46.0; sEH inhibitor: 9.2; sEH act: -9.1; CYP2C19 act: 0.5; CYP2C9 inh: 7.6; CYP2C9 activ: 0.9

How did CCC(CC)C(=O)NCCc1ccc(S(N)(=O)=O)cc1 do in these assays?
CYP2C19 inhib: -14.3; sEH inhibitor: 3.0; sEH act: -0.6; CYP2C19 act: 1.1; CYP2C9 inh: 49.0; CYP2C9 activ: 0.5
